# Source: PubChem BioAssay (NCATS)
# “And” between values parts separate entries of the source, which are not always exact repeats. Equal values may be shown once. Results filed as inconclusive are left out. Where a call stands in place of a potency, no number is given. Some structures have more than one record in an assay (separate samples or runs), and their calls can disagree. The source made the active and inactive calls. Unless noted, calls come from the whole dose curve; as a rule, active = well fitted curve in the direction sought with a large enough effect; inconclusive = small, poorly fitted or top-dose-only effect, or another doubt; inactive = no such curve, though single readings can be large; an effect the other way counts as inactive or inconclusive.
# Columns and labels:
# [1] = Cellular Toxicity (caspase-3) H-4-II-E (AID 663); conditions: H-4-II-E rat hepatoma, scaled: DMSO 0%, 100 µM tamoxifen 100%; at 92.2 µM (top of the series);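 note: cells exposed to compound for 16 hr before readout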
# Outline: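 Caspase 3/7 activation measured in H-4-II-E cells in complete culture medium after 16 hr treatment at 37 °C, using luciferase-coupled substrate readout; AC50 values come from Hill-equation fits of normalized concentration-response data.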
# [2] = Cellular Toxicity (caspase-3) Hek293 (AID 664); conditions: HEK293 caspase-3 activation; caspase-3 activation: at 92.2 µM (top of the series), DMSO = 0%, 100 µM tamoxifen = 100%;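 note: cells exposed to compound for 16 h at 37 °C before readout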; note: potency is the fitted concentration of half-maximal effect
# Outline: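 Apoptosis readout: Caspase-Glo 3/7 signal in human HEK293 cells following 16-hour compound incubation. Responses scaled between DMSO baseline and 100 uM tamoxifen.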
# [3] = Cellular Toxicity (caspase-3) NIH 3T3 (AID 666)
# Outline: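 Activity: caspase-3/7 induction, NIH 3T3 cells, 16 hr treatment at 37°C, luminescent Caspase-Glo detection; AC50 via Hill equation.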
# [4] = Cellular Toxicity (caspase-3) Renal Proximal Tubule (AID 667); conditions: Potency: caspase-3 activation;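 note: cells exposed to compound for 16 hours at 37 °C before detection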; note: potency is the fitted concentration of half-maximal effect
# Outline: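 Caspase-Glo 3/7 read-out, rat primary kidney proximal tubule cells. Compound exposure 16 h, 37 °C; detection after 1 h at RT. Activity scaled to DMSO and 10 uM staurosporine.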
# [5] = target: Guanine nucleotide-binding protein G(i) subunit alpha-1 (Homo sapiens) (UniProt P63096); test: qHTS Assay for Inhibitors of RGS12 GoLoco Motif Activity (Green Fluorophore) (AID 879);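 note: negative values mean loss of peptide binding seen as reduced polarization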
# Outline: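 A drop in FITC polarization marked displacement of the FITC-tagged RGS12 GoLoco peptide (10 nM) from Gαi1 (50 nM). Compounds were incubated 10 min at room temperature in Tris pH 7.5 buffer containing 150 mM NaCl, 0.1 mM GDP and 0.05% NP40; unlabeled peptide titration served as control.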
# [6] = target: Cytochrome P450 3A4 (Homo sapiens) (UniProt P08684); test: qHTS Assay for Inhibitors and Substrates of Cytochrome P450 3A4 (AID 884); note: nearly all actives have a fitted effect of over 50% in size; note: potency is the fitted concentration of half-maximal effect
# Outline: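 Luminescent readout of luciferin produced by CYP3A4 (20 nM) dealkylation of Luciferin-PPXE, 25 uM (its KM). NADPH-driven reaction ran 60 min at RT after 10 min compound preincubation; data scaled to 57 uM ketoconazole as 100% inhibition.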
# [7] = target: Cytochrome P450 2C9 (Homo sapiens) (UniProt P11712); test: qHTS Assay for Inhibitors and Substrates of Cytochrome P450 2C9 (AID 883); note: nearly all actives have a fitted effect of over 60% in size; note: potency is the fitted concentration of half-maximal effect
# Outline: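 Human CYP2C9 (10nM) hydroxylated Luciferin-H (100uM, at its KM) to luciferin in 25mM KPO4. Compound was preincubated 10 min at 37C, then NADPH regeneration started a 60 min reaction at 37C. Luminescence was read after detection reagent, normalized to 57uM sulphaphenazole.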
# [8] = target: Cytochrome P450 2D6 (Homo sapiens) (UniProt P10635); test: qHTS Assay for Inhibitors and Substrates of Cytochrome P450 2D6 (AID 891); note: nearly all actives have a fitted effect of over 60% in size; note: potency is the fitted concentration of half-maximal effect
# Outline: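 Luminescent read-out of luciferin formed by 5 nM human CYP2D6 demethylating 30 uM Luciferin-ME EGE (Km level) over 60 min at room temperature after NADPH regeneration addition. Data normalized to full inhibition by 1.43 uM quinidine.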
# [9] = target: Cytochrome P450 2C19 (Homo sapiens) (UniProt P33261); test: qHTS Assay for Inhibitors and Substrates of Cytochrome P450 2C19 (AID 899); note: nearly all actives have a fitted effect of over 60% in size; note: potency is the fitted concentration of half-maximal effect
# Outline: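 Human CYP2C19 (5nM) with Luciferin-H EGE at 10uM (its KM) in 50mM KPO4 was preincubated with compound for 10 min at 37C. NADPH regeneration started a 60 min 37C reaction. Luciferin was read by luminescence, normalized to 57uM ketoconazole.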
# [10] = qHTS Assay for Identification of Small Molecule Antagonists for NFkB Signaling Pathway (AID 895; active = well fitted inhibition curve with a large enough effect in the signal ratio, with a control signal flat, not every such curve was filed as active; the % refers to the signal ratio; note: potency is the fitted concentration of half-maximal effect)
# Outline: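 NFkB-bla ME-180 cervical carcinoma cells with beta-lactamase reporter under NFkB response element; compounds added, then TNF alpha at 10 pM final (EC50), 5 h at 37 C. LiveBLAzer substrate 2 h, room temperature; emission 460/530 nm at 405 nm excitation.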
# Guanine nucleotide-binding protein G(i) subunit alpha-1 (Homo sapiens), sequence (P63096 whole entry, looked up): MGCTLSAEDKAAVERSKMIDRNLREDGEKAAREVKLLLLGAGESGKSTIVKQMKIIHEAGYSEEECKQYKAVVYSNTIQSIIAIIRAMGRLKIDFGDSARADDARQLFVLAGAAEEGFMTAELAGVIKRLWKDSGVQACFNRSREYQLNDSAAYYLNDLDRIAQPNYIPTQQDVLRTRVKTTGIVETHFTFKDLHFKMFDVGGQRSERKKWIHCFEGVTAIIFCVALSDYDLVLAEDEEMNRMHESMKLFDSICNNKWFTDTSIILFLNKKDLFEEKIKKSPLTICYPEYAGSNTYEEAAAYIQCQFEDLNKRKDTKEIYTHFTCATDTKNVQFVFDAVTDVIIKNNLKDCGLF
# Cytochrome P450 2D6 (Homo sapiens), sequence (P10635 whole entry, looked up): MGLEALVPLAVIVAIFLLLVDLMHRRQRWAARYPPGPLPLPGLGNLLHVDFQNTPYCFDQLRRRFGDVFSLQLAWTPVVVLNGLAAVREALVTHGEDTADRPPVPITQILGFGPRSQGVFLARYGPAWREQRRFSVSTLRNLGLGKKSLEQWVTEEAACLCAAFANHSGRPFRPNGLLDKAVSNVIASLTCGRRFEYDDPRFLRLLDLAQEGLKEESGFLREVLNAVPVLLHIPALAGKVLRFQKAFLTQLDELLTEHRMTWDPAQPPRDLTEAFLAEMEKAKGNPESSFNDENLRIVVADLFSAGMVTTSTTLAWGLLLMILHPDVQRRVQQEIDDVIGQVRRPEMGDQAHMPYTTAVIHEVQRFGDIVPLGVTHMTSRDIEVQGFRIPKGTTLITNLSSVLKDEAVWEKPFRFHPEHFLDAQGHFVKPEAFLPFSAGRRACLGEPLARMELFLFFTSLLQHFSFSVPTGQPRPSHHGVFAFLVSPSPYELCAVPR
# Cytochrome P450 2C9 (Homo sapiens), sequence (P11712 whole entry, looked up): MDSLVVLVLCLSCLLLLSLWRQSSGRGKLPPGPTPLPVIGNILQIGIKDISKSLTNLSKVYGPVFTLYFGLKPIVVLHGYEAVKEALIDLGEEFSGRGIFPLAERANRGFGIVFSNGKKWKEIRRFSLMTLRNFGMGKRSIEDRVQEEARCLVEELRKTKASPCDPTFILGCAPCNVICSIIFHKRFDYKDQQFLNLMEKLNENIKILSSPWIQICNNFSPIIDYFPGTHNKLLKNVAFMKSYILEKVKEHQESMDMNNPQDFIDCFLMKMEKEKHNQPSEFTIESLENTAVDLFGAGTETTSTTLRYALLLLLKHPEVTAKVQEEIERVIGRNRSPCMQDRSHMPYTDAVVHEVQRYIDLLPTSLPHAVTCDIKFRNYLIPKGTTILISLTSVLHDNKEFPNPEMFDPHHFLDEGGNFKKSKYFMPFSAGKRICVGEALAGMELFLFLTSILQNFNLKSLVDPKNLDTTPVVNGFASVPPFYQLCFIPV
# Cytochrome P450 3A4 (Homo sapiens), sequence (P08684 whole entry, looked up): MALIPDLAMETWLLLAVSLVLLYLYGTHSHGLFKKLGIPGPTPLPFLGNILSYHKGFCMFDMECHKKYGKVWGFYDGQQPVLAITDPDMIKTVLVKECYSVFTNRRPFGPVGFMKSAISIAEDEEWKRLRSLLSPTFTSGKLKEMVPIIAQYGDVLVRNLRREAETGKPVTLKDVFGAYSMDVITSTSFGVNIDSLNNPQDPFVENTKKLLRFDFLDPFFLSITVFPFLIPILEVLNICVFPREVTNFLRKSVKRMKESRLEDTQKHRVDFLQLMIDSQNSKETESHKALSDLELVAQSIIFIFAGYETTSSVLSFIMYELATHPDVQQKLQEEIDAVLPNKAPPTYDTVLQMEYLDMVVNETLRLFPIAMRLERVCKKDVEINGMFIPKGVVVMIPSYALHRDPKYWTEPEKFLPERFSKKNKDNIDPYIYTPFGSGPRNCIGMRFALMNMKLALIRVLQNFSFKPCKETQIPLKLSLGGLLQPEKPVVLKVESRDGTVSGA
# Cytochrome P450 2C19 (Homo sapiens), sequence (P33261 whole entry, looked up): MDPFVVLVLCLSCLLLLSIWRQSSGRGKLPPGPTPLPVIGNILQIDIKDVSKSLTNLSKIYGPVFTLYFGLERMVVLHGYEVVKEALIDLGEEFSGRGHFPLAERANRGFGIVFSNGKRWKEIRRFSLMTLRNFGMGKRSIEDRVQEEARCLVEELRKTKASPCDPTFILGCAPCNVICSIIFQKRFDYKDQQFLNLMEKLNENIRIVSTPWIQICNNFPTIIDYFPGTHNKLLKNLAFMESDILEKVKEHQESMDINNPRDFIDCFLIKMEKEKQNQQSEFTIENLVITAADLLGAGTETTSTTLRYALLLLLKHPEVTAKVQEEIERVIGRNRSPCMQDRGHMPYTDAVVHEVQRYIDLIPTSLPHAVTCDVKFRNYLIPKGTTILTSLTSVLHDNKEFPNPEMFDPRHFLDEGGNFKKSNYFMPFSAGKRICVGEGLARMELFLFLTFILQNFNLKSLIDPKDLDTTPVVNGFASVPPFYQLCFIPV
smiles,measurement,setting,value
O=C1NC(=O)C(c2ccccc2)(c2ccccc2)N1,caspase-3 activation,[1],0.679% (inactive)
same,Potency,[2],inactive
same,outcome,[3],inactive
same,Potency,[4],inactive
same,outcome,[5],inactive
same,Potency,[6],inactive
COc1ccc(Cc2nccc3cc(OC)c(OC)cc23)cc1OC,outcome,[5],inactive
CC(C)(C)c1ccc(C(O)CCCN2CCC(C(O)(c3ccccc3)c3ccccc3)CC2)cc1 (stereo not drawn),outcome,[5],inactive
O=c1c(-c2ccc(O)cc2)coc2cc(O)ccc12,caspase-3 activation,[1],-2.27% (inactive)
same,Potency,[2],inactive
same,outcome,[3],inactive
same,Potency,[4],inactive
same,outcome,[5],inactive
same,Potency,[7],inactive and 6.31 µM (active)
same,Potency,[8],inactive
same,Potency,[9],inactive
C[N+](C)(C)CCCCCC[N+](C)(C)C,outcome,[5],inactive
same,Potency,[7],inactive
same,Potency,[6],inactive
O=C(O)Cc1cccc2ccccc12,caspase-3 activation,[1],0.142% (inactive)
same,Potency,[2],inactive
same,outcome,[3],inactive
same,Potency,[4],inactive
same,Potency,[6],inactive
CC(C)NCC(O)COc1cccc2[nH]ccc12 (stereo not drawn),outcome,[5],inactive
CCN(CC)CCNC(=O)c1ccc(N)cc1,outcome,[5],inactive
CC/C(=C(\c1ccccc1)c1ccc(OCCN(C)C)cc1)c1ccccc1,caspase-3 activation,[2],147% (active)
same,outcome,[3],inactive
same,outcome,[5],inactive
O=c1cc(-c2ccc(O)cc2)oc2cc(O)cc(O)c12,caspase-3 activation,[1],9.21% (inactive)
same,Potency,[2],inactive
same,outcome,[3],inactive
same,Potency,[4],inactive
same,Potency,[7],inactive
same,Potency,[9],7.94 µM (active)
CC(=O)c1ccc(S(=O)(=O)NC(=O)NC2CCCCC2)cc1,caspase-3 activation,[1],1.08% (inactive)
same,Potency,[2],inactive
same,outcome,[3],inactive
same,Potency,[4],inactive
same,outcome,[5],inactive
same,Potency,[7],inactive
same,Potency,[6],inactive
same,Potency,[8],inactive
same,Potency,[10],inactive
same,Potency,[9],inactive
CCn1cc(C(=O)O)c(=O)c2ccc(C)nc21,caspase-3 activation,[1],-0.698% (inactive)
same,Potency,[2],inactive
same,outcome,[3],inactive
same,Potency,[4],inactive
NC(N)=Nc1nc(CSCC/C(N)=N/S(N)(=O)=O)cs1,outcome,[5],inactive
CCCNC(=O)NS(=O)(=O)c1ccc(Cl)cc1,caspase-3 activation,[1],-0.479% (inactive)
same,Potency,[2],inactive
same,outcome,[3],inactive
same,Potency,[4],inactive
same,outcome,[5],inactive
same,Potency,[7],inactive
same,Potency,[6],inactive
same,Potency,[8],inactive
same,Potency,[9],inactive
O=C(O)c1cc(O)c2c(c1)C(=O)c1cccc(O)c1C2=O,caspase-3 activation,[1],1.57% (inactive)
same,Potency,[2],inactive
same,outcome,[3],inactive
same,Potency,[4],inactive
same,Potency,[6],inactive
O=c1c(O)c(-c2ccc(O)cc2)oc2cc(O)cc(O)c12,Potency,[2],inactive
same,outcome,[3],inactive
same,Potency,[4],inactive
same,Potency,[7],15.8 µM (active)
same,Potency,[8],15.8 µM (active)
CC1=C(/C=C/C(C)=C/C=C/C(C)=C/C(=O)Nc2ccc(O)cc2)C(C)(C)CCC1,caspase-3 activation,[1],91.2% (active)
same,Potency,[2],31.6 µM (active)
same,outcome,[3],inactive
same,Potency,[4],31.6 µM (active)
same,outcome,[5],inactive
same,Potency,[10],6.31 µM (active)
O=c1[nH]cnc2c1ncn2[C@H]1CC[C@@H](CO)O1,caspase-3 activation,[1],0.398% (inactive)
same,Potency,[2],inactive
same,outcome,[3],inactive
same,Potency,[4],inactive
same,Potency,[6],inactive
O=C(O)CCc1nc(-c2ccccc2)c(-c2ccccc2)o1,outcome,[5],inactive
CC(=O)O[C@]1(C(C)=O)CC[C@H]2[C@@H]3C=C(Cl)C4=CC(=O)[C@@H]5C[C@@H]5[C@]4(C)[C@H]3CC[C@@]21C,caspase-3 activation,[1],0.0575% (inactive)
same,Potency,[2],inactive
same,outcome,[3],inactive
same,Potency,[4],inactive
same,Potency,[6],inactive
C[N+](C)(C)CC(=O)O,outcome,[5],inactive
CCCCC1C(=O)N(c2ccccc2)N(c2ccccc2)C1=O,caspase-3 activation,[1],0.827% (inactive)
same,Potency,[2],inactive
same,outcome,[3],inactive
same,Potency,[4],inactive
same,outcome,[5],inactive
same,Potency,[8],inactive
same,Potency,[9],inactive
CN(C)CCC(c1ccccc1)c1ccccn1 (stereo not drawn),caspase-3 activation,[1],1.53% (inactive)
same,Potency,[2],inactive
same,outcome,[3],inactive
same,Potency,[4],inactive
same,Potency,[6],inactive
O=C1NCC2(CCN(CCc3ccccc3)CC2)O1,outcome,[5],inactive
same,Potency,[6],inactive
CCN(CC)CCOC(=O)c1ccc(N)cc1,outcome,[5],inactive
same,Potency,[6],inactive
same,Potency,[10],inactive
COCCCCC(=NOCCN)c1ccc(C(F)(F)F)cc1,Potency,[8],3.98 µM (active)
same,Potency,[9],0.0631 µM (active)
CCN1CCC[C@H]1CNC(=O)c1cc(S(N)(=O)=O)ccc1OC,outcome,[5],inactive
same,Potency,[6],inactive
same,Potency,[9],inactive
CCCCCCCCCCCC1=C(O)C(=O)C=C(O)C1=O,Potency,[7],25.1 µM (active)
same,Potency,[6],inactive
same,Potency,[8],inactive and 2 µM (active)
CC1(C)CCC2=C(O1)c1ccccc1C(=O)C2=O,outcome,[5],inactive
same,Potency,[10],8.91 µM (active)
COc1ccc(-c2coc3cc(O)ccc3c2=O)cc1,Potency,[7],inactive
same,Potency,[6],inactive
CS(=O)c1ccc(-c2nc(-c3ccc(F)cc3)c(-c3ccncc3)[nH]2)cc1 (stereo not drawn),Potency,[7],2 µM (active)
same,Potency,[9],0.0398 µM (active)
CC(C)OC(=O)C(C)(C)Oc1ccc(C(=O)c2ccc(Cl)cc2)cc1,outcome,[5],inactive
same,Potency,[7],5.01 µM (active)
same,Potency,[6],inactive
same,Potency,[8],inactive
O=C1C[C@@H](c2ccc(O)cc2)Oc2cc(O)cc(O)c21,Potency,[8],inactive
Nc1ncnc2c1ncn2[C@@H]1O[C@H](CO)C[C@@H]1O,Potency,[6],inactive
CC(=O)CCCCn1c(=O)c2c(ncn2C)n(C)c1=O,outcome,[5],inactive
same,Potency,[7],inactive
same,Potency,[6],inactive
same,Potency,[8],inactive
same,Potency,[9],inactive
CCN(CC)C(=O)c1ccc(O)c(OC)c1,outcome,[5],inactive
same,Potency,[7],inactive
same,Potency,[6],inactive
same,Potency,[8],inactive
same,Potency,[9],inactive
O=c1cc(-c2ccccc2)oc2cc(O)c(O)c(O)c12,Potency,[7],5.01 µM (active)
same,Potency,[8],31.6 µM (active)
same,Potency,[9],5.01 µM (active)
COc1ccccc1N1CCN(CCCNc2cc(=O)n(C)c(=O)n2C)CC1,outcome,[5],inactive
same,Potency,[6],inactive
same,Potency,[9],7.94 µM (active)
COc1cccc(-c2cc(=O)c3ccccc3o2)c1N,outcome,[5],inactive
same,Potency,[6],7.94 µM (active)
same,Potency,[10],inactive
same,Potency,[9],6.31 µM (active)
COc1ccc(-c2coc3cc(O)cc(O)c3c2=O)cc1,Potency,[7],inactive
same,Potency,[6],20 µM (active)
same,Potency,[8],31.6 µM (active)
same,Potency,[9],7.94 µM (active)
c1cc(-c2sc(-c3ccncc3)c(-c3ccncc3)c2-c2ccncc2)ccn1,Potency,[7],2 µM (active)
same,Potency,[6],0.316 µM (active)
same,Potency,[9],1.58 µM (active)
NCCS,outcome,[5],inactive
same,Potency,[6],inactive
same,Potency,[10],inactive
COc1cc(O)c2c(c1)C(=O)c1cc(C)cc(O)c1C2=O,Potency,[6],inactive
Clc1ccc(Cn2c(CN3CCCC3)nc3ccccc32)cc1,outcome,[5],inactive
same,Potency,[8],1.26 µM (active) and 794 nM (active)
same,Potency,[9],0.199 µM (active)
CC(=O)N[C@@H](CS)C(=O)O,outcome,[5],inactive
same,Potency,[6],inactive
O=c1cc(-c2ccccc2)oc2cc(O)cc(O)c12,Potency,[6],7.94 µM (active) and inactive and 2.51 µM (active)
same,Potency,[9],0.794 µM (active)
O=C1C(Cl)=C(NCCN2CCOCC2)C(=O)c2ncccc21,Potency,[6],2.51 µM (active)
